Reference: the supplement of paper PMC12350171
Where a name gives a salt, the structure may show the parent alone.

Key:
Conditions in all cases: 20 µM
[1] = tested on: Salmonella enterica typhimurium; assay: growth AUC normalised to DMSO control (fraction of control); higher = less growth inhibition, active = hit call of the paper
Summary of the method: (§1)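 Hemin and NAD were added to the medium for Haemophilus parainfluenzae. All pathogens, after two anaerobic passages, were inoculated at a starting OD578 of 0.01 into pre-reduced mGAM plates with 20 μM compound and 1% DMSO under breathable seals, and OD578 was read hourly for 24 h in three biological replicates. AUC of each growth curve was obtained with the trapezoidal rule up to the exponential-to-stationary transition and normalised to DMSO controls from the same plate.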

Shigella flexneri = assay: as above
Summary of the method: as §1

Vibrio cholerae = assay: as above
Summary of the method: as §1

[2] = tested on: Yersinia pseudotuberculosis; assay: as above
Summary of the method: as §1

P. vulgatus RND KO = assay: growth AUC normalised to DMSO control (median) (fraction of control); higher = less growth inhibition, active = hit call of the paper
Summary of the method: (§2)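 In 96-well plates of mGAM seeded at OD578 0.01, strains that had been passaged twice overnight without oxygen were exposed to approved-drug library compounds at 20 μM with 1% DMSO. Hourly OD578 readings were taken for 24 h in an anaerobic incubator. The trapezoidal-rule area under the curve, with curves truncated at entry into stationary phase, was expressed relative to same-plate vehicle wells as the median of three biological replicates.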

P. vulgatus WT = assay: as above
Summary of the method: as §2

[3] = tested on: S. enterica typhimurium WT; assay: as above
Summary of the method: as §2

[4] = tested on: S. enterica typhimurium tolC KO; assay: as above
Summary of the method: as §2

Measured: growth AUC normalised to DMSO control
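Wherever growth AUC normalised to DMSO control (median) is given: active when median AUC fell below 0.1.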

Nc1ccn([C@@H]2CS[C@H](CO)O2)c(=O)n1 [Lamivudine]
inactive: [1] 0.98 | Shigella flexneri 0.986 | Vibrio cholerae 0.995 | [2] 1.01 | P. vulgatus RND KO 1 | P. vulgatus WT 1.02 | [3] 1 | [4] 0.992

CNCCC(Oc1ccc(C(F)(F)F)cc1)c1ccccc1 (stereo not given) [Fluoxetine hydrochloride]
inactive: [1] 0.996 | Shigella flexneri 1 | Vibrio cholerae 0.975 | [2] 0.991 | P. vulgatus RND KO 0.991 | P. vulgatus WT 0.997 | [3] 1.01 | [4] 0.934

CCN(CC)C(=S)SSC(=S)N(CC)CC [Disulfiram]
inactive: Shigella flexneri 0.968 | Vibrio cholerae 0.989 | [2] 0.97 | P. vulgatus RND KO 0.896 | P. vulgatus WT 1.07 | [3] 0.995 | [4] 1

CCOC(=O)OC(C)OC(=O)[C@@H]1N2C(=O)[C@@H](NC(=O)[C@H](N)c3ccccc3)[C@H]2SC1(C)C (stereo not given in full) [Bacampicillin hydrochloride]
active: [1] 0.00881 | Shigella flexneri 0.0323 | [2] 0.277 | [4] 0.0179
inactive: Vibrio cholerae 1 | [3] 0.154

COC1=CC(=O)C[C@@H](C)[C@]12Oc1c(Cl)c(OC)cc(OC)c1C2=O [Griseofulvin]
inactive: Shigella flexneri 0.998 | Vibrio cholerae 0.99 | [2] 1.03 | P. vulgatus RND KO 0.99 | P. vulgatus WT 0.976 | [3] 1 | [4] 0.996

CCOC(=O)O[C@]1(C(=O)COC(=O)CC)CC[C@H]2[C@@H]3CCC4=CC(=O)C=C[C@]4(C)[C@H]3[C@@H](O)C[C@@]21C [Prednicarbate]
inactive: [1] 1.01 | Shigella flexneri 1.03 | [2] 1 | P. vulgatus RND KO 1 | P. vulgatus WT 1.04 | [3] 0.992 | [4] 0.967

Nc1nc2ccc(OC(F)(F)F)cc2s1 [Riluzole hydrochloride]
inactive: [1] 1.01 | Shigella flexneri 0.993 | Vibrio cholerae 0.937 | [2] 0.984 | P. vulgatus RND KO 0.999 | [3] 0.979 | [4] 0.976

C#C[C@]1(O)CC[C@H]2[C@@H]3CCc4cc(OC)ccc4[C@H]3CC[C@@]21C [Mestranol]
inactive: [1] 0.987 | Shigella flexneri 1.01 | Vibrio cholerae 1.01 | [2] 1.01 | P. vulgatus RND KO 0.968 | P. vulgatus WT 0.96 | [3] 0.999 | [4] 0.988

C[C@@H](O)[C@H]1C(=O)N2C(C(=O)O)=C(SCCNC=N)C[C@H]12 [Imipenem]
active: Shigella flexneri 0.63
inactive: [1] 1.02 | Vibrio cholerae 1 | [2] 0.967 | [3] 1 | [4] 0.996

CCCC(=O)Nc1ncnc2c1ncn2[C@@H]1O[C@@H]2COP(=O)(O)O[C@H]2[C@H]1OC(=O)CCC [Bucladesine sodium salt]
inactive: Shigella flexneri 1 | Vibrio cholerae 1.01 | [2] 0.998 | P. vulgatus RND KO 1.02 | P. vulgatus WT 1.01 | [3] 1.01 | [4] 1.01

O=C(O)c1cccnc1 [Niacin]
inactive: Shigella flexneri 1.02 | Vibrio cholerae 1.06 | [2] 0.993 | P. vulgatus RND KO 1.05 | P. vulgatus WT 1.09 | [3] 1.02 | [4] 0.985

Cc1cc(N)c2ccccc2[n+]1CCCCCCCCCC[n+]1c(C)cc(N)c2ccccc21 [Dequalinium dichloride]
inactive: [1] 0.989 | Shigella flexneri 0.939 | Vibrio cholerae 0.96 | [4] 0.503
active: [2] 0.932 | P. vulgatus RND KO 0.0354 | P. vulgatus WT 0.0484

O=c1cc(-c2ccc(O)c(O)c2)oc2cc(O)cc(O)c12 [Luteolin]
inactive: Shigella flexneri 1 | Vibrio cholerae 0.976 | [2] 0.978 | P. vulgatus RND KO 0.987 | P. vulgatus WT 1.02 | [3] 0.993 | [4] 0.878

O=c1n(CCCN2CCN(c3cccc(Cl)c3)CC2)nc2ccccn12 [Trazodone hydrochloride]
inactive: [1] 0.992 | Shigella flexneri 0.991 | Vibrio cholerae 0.957 | [2] 0.984 | P. vulgatus RND KO 0.993 | P. vulgatus WT 1.01 | [3] 1 | [4] 0.964

Cc1onc(-c2ccccc2Cl)c1C(=O)N[C@@H]1C(=O)N2[C@@H]1SC(C)(C)[C@@H]2C(=O)O [Cloxacillin sodium salt]
active: [4] 0.0356
inactive: [1] 1.01 | Shigella flexneri 1 | Vibrio cholerae 0.99 | [2] 1.01 | [3] 0.994

Cc1onc(-c2ccccc2)c1C(=O)N[C@@H]1C(=O)N2[C@@H]1SC(C)(C)[C@@H]2C(=O)O [Oxacillin sodium]
active: [2] 0.908 | [4] 0.0924
inactive: [1] 0.975 | Shigella flexneri 1.03 | Vibrio cholerae 0.961 | P. vulgatus WT 0.151 | [3] 0.994

CCC(=O)OCC(=O)[C@@]1(OC(=O)CC)[C@@H](C)C[C@H]2[C@@H]3CCC4=CC(=O)C=C[C@]4(C)[C@@]3(Cl)[C@@H](O)C[C@@]21C [Beclomethasone dipropionate]
inactive: [1] 0.99 | Shigella flexneri 0.956 | Vibrio cholerae 0.965 | [2] 1.01 | P. vulgatus WT 0.972 | [3] 1.01 | [4] 0.975
